Measured values as given in publication PMC4336329 (PLoS ONE, 2015).
Screen size: about 310,000 compounds; about 14,000 (4.5%) showed an effect of 50% or more. Effects have a minus sign here. Many of the other results were omitted from the sample, so strong results are more common in it than they were.

Biological target: human ether-à-go-go-related gene (hERG) potassium channel (human, UniProt Q12809)
Assay: primary screen, population patch clamp on CHO cells stably expressing hERG; higher = less effect of the substance
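Note: peak tail current of the secondary pulse compared with the same well before compound.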

Chain of human ether-à-go-go-related gene (hERG) potassium channel (Q12809 whole entry, looked up): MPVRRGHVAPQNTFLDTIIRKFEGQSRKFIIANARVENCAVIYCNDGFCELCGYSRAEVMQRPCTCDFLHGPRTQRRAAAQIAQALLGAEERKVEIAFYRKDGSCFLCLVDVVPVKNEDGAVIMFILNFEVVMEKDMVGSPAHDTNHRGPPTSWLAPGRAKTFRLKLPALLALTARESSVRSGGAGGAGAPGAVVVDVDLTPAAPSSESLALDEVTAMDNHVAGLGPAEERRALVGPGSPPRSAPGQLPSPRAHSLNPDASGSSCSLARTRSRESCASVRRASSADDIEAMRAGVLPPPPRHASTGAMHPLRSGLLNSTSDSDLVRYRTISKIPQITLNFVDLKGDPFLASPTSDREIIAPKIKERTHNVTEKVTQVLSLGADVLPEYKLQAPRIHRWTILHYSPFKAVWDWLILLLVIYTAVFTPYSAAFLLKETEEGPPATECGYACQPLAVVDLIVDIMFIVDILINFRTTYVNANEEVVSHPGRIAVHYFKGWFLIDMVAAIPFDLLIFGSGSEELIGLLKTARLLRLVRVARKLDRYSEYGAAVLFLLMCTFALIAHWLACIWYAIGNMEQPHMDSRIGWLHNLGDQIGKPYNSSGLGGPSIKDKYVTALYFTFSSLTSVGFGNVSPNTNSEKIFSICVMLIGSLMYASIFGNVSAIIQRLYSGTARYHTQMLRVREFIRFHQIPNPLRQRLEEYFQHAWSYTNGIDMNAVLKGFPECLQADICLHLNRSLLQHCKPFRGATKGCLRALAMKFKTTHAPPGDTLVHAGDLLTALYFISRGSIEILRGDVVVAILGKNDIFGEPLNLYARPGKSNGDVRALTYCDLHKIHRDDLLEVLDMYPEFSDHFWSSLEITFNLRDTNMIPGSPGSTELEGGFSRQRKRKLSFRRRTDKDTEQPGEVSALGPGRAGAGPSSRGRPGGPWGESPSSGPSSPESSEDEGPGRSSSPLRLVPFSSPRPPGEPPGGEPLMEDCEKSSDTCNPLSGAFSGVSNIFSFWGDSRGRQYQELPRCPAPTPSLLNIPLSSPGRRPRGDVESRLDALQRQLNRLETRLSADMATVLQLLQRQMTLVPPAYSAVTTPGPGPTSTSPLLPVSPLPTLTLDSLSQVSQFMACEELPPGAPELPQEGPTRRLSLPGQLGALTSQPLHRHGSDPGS

Point of comparison: `COc1ccc(-c2ccc(NC(=O)c3ccco3)cc2)nn1`, “hERG current change (%, negative = inhibition) at 10uM” value 5.79%. Against it:
- COc1ccc(C)cc1S(=O)(=O)NCCc1ccccc1 — lower, -28.3%
- CCN(CC)c1ccc(C(=O)OCC(=O)Nc2ccc3[nH]c(=O)[nH]c3c2)cc1 — lower, 5.58%
- Cc1ccc2nc(SCc3nnc(-c4ccccc4Br)o3)[nH]c2c1 — lower, -6.41%
- CCOC(=O)c1c(C=O)c(C)n(Cc2ccc(Cl)cc2)c1C — lower, -18.8%
- CCOc1ncccc1C(=O)OCc1ccc(Cl)cc1 — lower, -20%
- CCOC(=O)C1=C(OCc2ccc(Cl)cc2)C2C=C(C)C=CC2N=C1 (stereo not shown) — lower, -69.1%
- CC(=O)c1ccc(-n2c(C)c(C(C)=O)c3cc(O)ccc32)cc1 — higher, 8.94%
- O=C(NCCN1CCN(c2ccc([N+](=O)[O-])cc2)CC1)NCc1ccccc1 — lower, -67.7%
- O=C(c1ccc([N+](=O)[O-])cc1)N1CCc2ccccc2C1 — lower, -44.7%
- O=C(CCC(=O)NNC(=O)c1ccc([N+](=O)[O-])cc1)NCc1ccccc1 — higher, 10.9%
- O=C(NCCN1CCN(C(=O)c2ccc([N+](=O)[O-])cc2)CC1)C(=O)NCc1ccccc1 — lower, -78.9%
- O=C(NCCN1CCN(C(=O)c2cccc(Br)c2)CC1)C(=O)NCc1ccccc1 — lower, -70%
- CC(NC(=O)C(=O)NCCN1CCN(C(=O)c2ccc([N+](=O)[O-])cc2)CC1)c1ccccc1 (stereo not shown) — lower, -75.1%
- COc1ccc(N2CCN(CCNC(=O)Nc3ccc([N+](=O)[O-])cc3OC)CC2)cc1 — lower, -17.1%
- O=C(c1cccc(Br)c1)N1CCN(C(=O)c2cccc(Br)c2)CC1 — lower, -28.5%
- CC(C(=O)NCCN1CCOCC1)c1ccc([N+](=O)[O-])cc1 (stereo not shown) — higher, 16.7%
- O=C(NCCN1CCN(C(=O)c2cccc(Br)c2)CC1)C(=O)Nc1ccc(Br)cc1 — lower, -42.1%
- CC(NC(=O)C(=O)NCCN1CCN(C(=O)c2ccccc2Br)CC1)c1ccccc1 (stereo not shown) — higher, 6.37%
- CCc1ccc(N2CCN(CCNC(=O)Nc3ccccc3)CC2)cc1 — lower, -21.1%
- Cc1ccccc1-n1nc(C)c2cc(C(=O)NCc3cccnc3)sc21 — lower, -31%
- O=C(c1ccc(COc2ccc(Br)cc2)o1)N1N=C(C(F)F)CC1(O)C(F)F (stereo not shown) — lower, 2.57%
- Cn1c(N/N=C/c2c[nH]c3ccccc23)nc2ccccc21 — lower, -46.7%
- COC(=O)c1ccc(-n2nnnc2SC)cc1 — lower, 3.46%
- COc1cccc(/C=C2/Oc3ccccc3N(CC(=O)NCC3CCCO3)C2=O)c1 (stereo not shown) — higher, 14%
- Cc1nn(Cc2ccccc2)c(C)c1C(=O)OCC(=O)c1cc(C)n(C2CC2)c1C — lower, -10.2%
- NC(=O)COc1ccc(C23CC4CC(CC(C4)C2)C3)cc1 — higher, 7.2%
- Cl.O=C(Cc1ccc(Cl)cc1)NCCN1CCCC1 — lower, -21.9%
- CC(C)(C)c1ccc(C(=O)N2CCN(CCNC(=O)C(=O)NCc3ccc(Cl)cc3)CC2)cc1 — lower, -41.1%
- Cc1ccc(C(=O)N2CCN(CCNC(=O)C(=O)NCc3ccc(Cl)cc3)CC2)cc1 — lower, -74%
- Cc1ccc(C(=O)N2CCN(CCNC(=O)C(=O)NC(C)C)CC2)cc1 — higher, 9.12%
- O=C(NCCN1CCN(S(=O)(=O)c2ccc(F)cc2)CC1)C(=O)NCc1ccccc1 — lower, 0.451%
- O=C(NCCN1CCN(C(=O)c2cccc([N+](=O)[O-])c2)CC1)C(=O)NCc1ccc(Cl)cc1 — lower, -50.1%
- CN1CCN(C(=O)CNC(=O)Cc2ccc(Cl)cc2)CC1 — lower, 5.31%
- O=C(NCc1ccc(F)cc1)N1CCN(C(=O)c2ccccc2)CC1 — lower, -13.5%
- O=C(Cc1ccc(Cl)cc1)NCCN1CCN(C(=O)Cc2ccc(Cl)cc2)CC1 — lower, -53.4%
- O=C(NCCN1CCN(C(=O)c2ccc(F)cc2)CC1)C(=O)NCc1ccccc1 — lower, -73.9%
- COc1ccc(Cc2nc3ccccc3n2CC(=O)N/N=C/c2ccc(O)cc2)cc1OC — lower, 0.975%
- C=CCOc1ccccc1CNc1ccccc1C — lower, -15.7%
- Cc1c(NC(=O)C(C)n2cc([N+](=O)[O-])cn2)c(=O)n(-c2ccccc2)n1C (stereo not shown) — higher, 19.4%
- O=C(/C=C/Nc1ccccc1F)c1cccs1 — lower, 1.08%
- COc1ccc(OCc2nn3c(-c4ccco4)nnc3s2)cc1 — lower, -36.6%
- Cn1cccc1/C=C1\SC(=O)N(c2ccc(O)cc2)C1=O — lower, 0.777%
- COc1ccc(/C(C)=N/NC(=O)C(NC(=O)c2ccccc2)c2n[nH]c(=O)c3ccccc23)c(OC)c1 (stereo not shown) — lower, 4.11%
- O=C(COC(=O)c1cc(S(=O)(=O)N2CCCCC2)ccc1N1CCOCC1)NCCc1ccc(F)cc1 — lower, -25.5%
- Cc1ccc(S(=O)(=O)N2CCN(CCNC(=O)C(=O)NCc3ccccc3)CC2)cc1 — lower, 5.65%
- CC(C)NC(=O)C(=O)NCCN1CCN(C(=O)c2ccc(C(C)(C)C)cc2)CC1 — lower, -3.01%
- CC(C)(C)c1ccc(C(=O)N2CCN(CCNC(=O)C(=O)NCc3ccccc3)CC2)cc1 — lower, -57%
- COc1ccc(-c2noc(CCC(N)=O)n2)cc1OC — lower, 3.66%
- Cc1csc(NC(=O)c2ccccc2C(=O)O)n1 — lower, -0.365%
- Cc1ccc(NC(=O)c2ccn(C)n2)c(Br)c1 — lower, 0.15%
- Cc1ccc(CNC(=O)c2cc(S(=O)(=O)N3CCOCC3)cn2C)cc1 — lower, -12.5%
- CCCSc1nc2cc(OC)c(OC)cc2c(=N)n1CCCN1CCOCC1 — lower, -74.6%
- CC(Sc1nc2ccccc2c(=O)n1CC1CCCO1)C(=O)N(C)c1ccccc1 (stereo not shown) — lower, -41.6%
- CC(C)Cn1c(N)c(C(=O)CSc2nc3ccccc3c(=O)n2CCCN2CCOCC2)c(=O)n(C)c1=O — lower, -22.2%
- O=C1c2ccccc2C(=O)N1CCSc1nc2ccccc2c(=O)n1CCCN1CCOCC1 — lower, -15.1%
- COCCCn1c(SCCc2ccccc2)nc2cc(OC)c(OC)cc2c1=N — lower, -12.7%
- COCCCn1c(SCC(=O)O)nc2cc(OC)c(OC)cc2c1=N — higher, 9.07%
- CC(Sc1nc2ccccc2c(=O)n1CC1CCCO1)C(=O)N(C)Cc1ccccc1 (stereo not shown) — lower, -59.8%
- CC(=O)Nc1ccc(NC(=O)C(C)Sc2nc3ccccc3c(=O)n2CC2CCCO2)cc1 (stereo not shown) — higher, 7.41%
- O=C(CSc1nc2ccccc2c(=O)n1CCCN1CCOCC1)NC12CC3CC(CC(C3)C1)C2 — lower, -67.8%
- COC(=O)c1ccc2c(=O)n(CCN3CCOCC3)c(SCC(=O)NCc3ccccc3)nc2c1 — lower, -46.1%
- CC(=O)c1c(C)[nH]c(C(=O)CSc2nc3ccccc3c(=O)n2CCCN2CCOCC2)c1C — lower, -15.5%
- COc1ccccc1CNC(=O)CSc1nc2ccccc2c(=O)n1CCCN1CCOCC1 — lower, -56%
- CC(OC(=O)c1cc2sccc2n1C)C(=O)NCC1CCCO1 (stereo not shown) — lower, 0.798%
- Cc1ccc(S(=O)(=O)CC(=O)N2CCCC2)cc1 — lower, -0.506%
- O=C(CCc1ccc(Oc2cc([N+](=O)[O-])cc([N+](=O)[O-])c2)cc1)N1CCCCCC1 — lower, -30.2%
- Cn1cc(SCC(=O)Nc2nc3ccccc3s2)c2ccccc21 — lower, -5.6%
- Cc1noc(C(C)C)c1C(=O)Nc1ccc(-c2nnc3n2CCCCC3)cc1 — lower, -4.21%
- Cc1cccc(C)c1-n1nnnc1S(=O)(=O)Cc1ccccc1Cl — lower, -18.2%
- CC(C)CN1CCC(C(=O)NCC2CCCO2)CC1.O=C(O)C(=O)O (stereo not shown) — lower, -3.21%
- CC(C)CN(CC(C)C)C(=O)CN1c2cccc3cccc(c23)S1(=O)=O — higher, 18.1%
- CCN(CC)C(=O)Oc1cc2c(-c3cc4cccc(OC)c4o3)cc(=O)oc2cc1C — higher, 9.85%
- COCCn1c(SCc2ccc(OC)c(F)c2)nc2ccccc2c1=O — lower, -2.82%
- COc1ccc(CNC(=O)C(C)Sc2nc3ccccc3c(=O)n2CCCN2CCOCC2)cc1 (stereo not shown) — lower, -84.9%
- COc1ccc(CNC(=O)CSc2nc3c(oc4ccccc43)c(=O)n2CC2CCCO2)cc1 (stereo not shown) — lower, -60.6%
- CCn1c(SCc2ccc(OC)c(F)c2)nc2ccccc2c1=O — higher, 23.4%
- COc1ccc(CNC(=O)C(C)Sc2nc3ccccc3c(=O)n2CC2CCCO2)cc1 (stereo not shown) — lower, -78.7%
- COc1ccccc1NC(=O)C(C)Sc1nc2ccccc2c(=O)n1CC1CCCO1 (stereo not shown) — lower, -37.2%
- CCC(Sc1nc2ccccc2c(=O)n1CCN1CCOCC1)C(=O)NCc1cccnc1 (stereo not shown) — lower, -37%
- COc1ccc(-c2nc3ccccc3c(=O)n2CCCN2CCOCC2)cc1 — higher, 6.17%
- COc1ccc(CSc2nc3ccccc3c(=O)n2CCCN2CCOCC2)cc1F — lower, -53.4%
- O=C(CSc1nc2c(oc3ccccc32)c(=O)n1CC1CCCO1)NCc1ccccc1 (stereo not shown) — lower, -15.8%
- CC(Sc1nc2ccccc2c(=O)n1CC1CCCO1)C(=O)NC(C)c1ccccc1 (stereo not shown) — lower, -5.01%
- COc1cccc(CNC(=O)CSc2nc3c(oc4ccccc43)c(=O)n2CC2CCCO2)c1 (stereo not shown) — lower, -36.4%
